# NR5A2 inv ag: suppresses constitutive activity of human LRH-1; O00482; HEK293T StAR-luciferase reporter, LRH-1 transfected, 24 h; inhibition, % at 3.6 µM; 0.13% of 360,000 active; AID 602396;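 active means inhibition above the mean inhibition of all tested compounds plus 3 SD, cut at about 73% in these data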;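 further: 0% = DMSO wells and 100% = reporter-only cells lacking LRH-1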
# Target sequence (O00482 whole entry, looked up): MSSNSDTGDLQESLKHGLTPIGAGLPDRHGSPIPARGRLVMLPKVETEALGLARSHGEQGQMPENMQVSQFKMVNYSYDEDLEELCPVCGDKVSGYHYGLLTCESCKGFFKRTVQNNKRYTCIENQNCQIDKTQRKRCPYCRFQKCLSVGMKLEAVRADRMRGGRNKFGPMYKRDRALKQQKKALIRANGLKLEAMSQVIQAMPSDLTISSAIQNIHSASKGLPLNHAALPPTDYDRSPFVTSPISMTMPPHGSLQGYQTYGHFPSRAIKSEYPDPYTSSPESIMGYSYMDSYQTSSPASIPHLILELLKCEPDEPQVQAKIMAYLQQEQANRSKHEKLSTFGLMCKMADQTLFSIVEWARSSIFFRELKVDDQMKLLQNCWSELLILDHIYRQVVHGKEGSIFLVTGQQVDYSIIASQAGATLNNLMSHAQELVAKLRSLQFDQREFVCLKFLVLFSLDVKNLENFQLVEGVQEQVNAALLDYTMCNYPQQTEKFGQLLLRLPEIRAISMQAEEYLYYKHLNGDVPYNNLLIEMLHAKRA
# NR2F2 inh: inhibitors of human COUP-TFII (NR2F2) | P24468 | HEK293T NGFI-A luciferase reporter, luminescence | inhibition, % at 8.6 µM | 0.7% of 370,000 active | AID 686940;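 active means inhibition above a per-plate cutoff, mean inhibition of test wells between control levels plus 3 SD, cut at about 38% in these data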;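 further: cells cotransfected with COUP-TFII expression vector driving the NGFI-A reporter; 0% = median of COUP-TF2 test wells and 100% = reporter-only cells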
# NCOA3 inh: inhibits human SRC3 coactivator | HEK293 GAL4-SRC3 luciferase reporter, luminescence | inhibition, % at 3.6 µM | 0.17% of 360,000 active | AID 588352;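 active means inhibition above a per-campaign cutoff, the mean of all compounds plus 3 SD, cut at about 60% in these data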;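 further: 0% = DMSO-treated cells and 100% = gossypol-treated cells at 36 µM; higher means less SRC3-driven luciferase light from the GAL4 reporter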
# GalR3 antagonist: blocks the human galanin receptor 3; O60755; HEK293 GalR3-CNG cAMP membrane potential fluorescence; galR3 body fused to GalR1 C-terminus; inhibition, % at 3 µM; 0.44% of 360,000 active;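 active means inhibition above the screen-wide average plus 3 SD, cut at about 13% in these data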;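 further: forskolin and galanin both at EC90 stimulate the cells; cAMP rise reported by CNG channel membrane potential dye signal; 0% = forskolin plus galanin with DMSO and 100% = forskolin alone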
# SRC2 inh: human SRC2 (NCOA2) inhibition. Q15596. HEK293 GAL4-SRC2 luciferase reporter, luminescence. inhibition, % at 9 µM. 0.17% of 370,000 active;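 active means inhibition above the mean inhibition of all tested compounds plus 3 SD, set per campaign, cut at about 52% in these data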;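 further: 0% = DMSO treated cells and 100% = cells given Gossypol at 36 µM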
# NCOA1 inh: inhibitors of human steroid receptor coactivator 1 (SRC1); Q15788; HEK293 GAL4-SRC1 luciferase reporter, luminescence; inhibition, % at 3.6 µM; 0.12% of 360,000 active; AID 588354;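 active means inhibition above the campaign mean plus 3 SD, with each screening campaign given its own cutoff, cut at about 60% in these data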;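 further: 0% = DMSO treated cells and 100% = gossypol at 36 µM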
# GalR3 antag conf: confirmation of human galanin receptor 3 antagonists; shares compounds with GalR3 antagonist; HEK293 GalR3 CNG cAMP biosensor, membrane potential fluorescence; galR3 fused to GalR1 carboxy tail; challenged with forskolin and galanin at EC90; inhibition, % at 3 µM; 59% of 1,600 active; AID 652245;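 active means inhibition above the primary screen's cutoff, the mean inhibition of all screened compounds plus 3 SD, cut at about 13% in these data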;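 further: 0% = forskolin plus galanin and 100% = forskolin alone with DMSO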
# CNG parental: counter-screen for GalR3 antagonists: nonspecific agonists in parental HEK-CNG cells; AID 652268; 10% of 1,600 active; shares compounds with GalR3 antagonist; HEK293-CNG parental cells, cAMP membrane potential fluorescence; normalised: DMSO wells 0%, forskolin wells 100%; activation, % at 3 µM; in the data active means activation above about 1.3%
# Gal4-VP16 ctr: counter-screen for COUP-TFII antagonists: inhibitors of VP16; AID 687007; 25% of 2,500 active; shares compounds with NR2F2 inh; inhibition, % at 8.5 µM; HEK293 Gal4-VP16 luciferase reporter, luminescence; in the data active means inhibition above about 13%
# COUP-TFII conf: confirmation of human COUP-TFII (NR2F2) inhibitors; inhibition, % at 8.5 µM; 45% of 2,500 active; HEK293 NGFI-A luciferase reporter, luminescence; shares compounds with NR2F2 inh;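 active means mean inhibition over three repeats above a set limit taken from the earlier primary screen, cut at about 38% in these data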;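 further: 100% = cells given the luciferase reporter alone without the COUP-TF2 vector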
# Starred values were filed as active, the others as inactive; . = no result shown. Hits are enriched below; roughly 1.1% of the tested compounds scored in any of these assays.
SMILES,NR5A2 inv ag,NR2F2 inh,NCOA3 inh,GalR3 antagonist,SRC2 inh,NCOA1 inh,GalR3 antag conf,CNG parental,Gal4-VP16 ctr,COUP-TFII conf
CCCc1cc(=O)n2nc(N3CCC(C(=O)N4CCN(c5ccc(OC)cc5)CC4)CC3)sc2n1,54,56*,4,14*,15,-3,104*,0,12,64*
O=C(NCc1cccnc1)C1CCN(C(=O)c2ccc(Cl)cc2Cl)CC1,9,12,5,-6,-35,-4,.,.,.,.
CC(=O)c1cn(CCOc2cc(C)ccc2C)c2ccccc12,38,55*,17,84*,23,43,84*,1,18*,63*
Cc1nn(C)c(C(=O)NCc2ccc(Cl)cc2)c1Cl,40,61*,26,82*,18,21,100*,0,1,44*
CC(=O)c1c(C)[nH]c(C(=O)Nc2ccc(Cl)c(S(=O)(=O)N(C)C)c2)c1C,-57,-60,-49,-9,-51,-75,.,.,.,.
[C-]#[N+][C@]12C(=O)[C@H](C=C(Cl)[C@@]1(C)C=C)C(C)(C)[C@H]1C(=O)N(C)c3cccc2c31,.,13,.,.,18,.,.,.,.,.
COCC1CCCN(C(=O)c2cc(COc3ccc4ncccc4c3)on2)C1 (stereo not drawn),42,67*,12,100*,15,4,125*,0,-4,60*
C=CC[C@]12C[C@@]3(O[C@H](c4ccc(C(F)(F)F)cc4)N=C3C[C@H](c3ccc(OC)cc3)[C@H]1C)N(Cc1ccncc1)C2=O,.,-4,.,-7,2,.,.,.,.,.
Nn1c(SCC(=O)Nc2ccccc2-c2ccccc2)nnc1-c1cc(-c2ccc(Cl)cc2)n[nH]1,.,13,.,.,5,.,.,.,.,.
Cc1cc(C)cc(-n2ncc3c2CCCC3NC(=O)c2cc(C)n(C)n2)c1 (stereo not drawn),-8,8,-15,-1,1,3,.,.,.,.
COc1ccc(-[n+]2c(C)cc(/C=C3\Sc4ccccc4N3C)cc2C)cc1,98*,82*,75*,82*,-89,71*,103*,-1,-35,67*
c1csc(CNc2ncnc3sccc23)c1,41,63*,26,61*,15,22,88*,0,11,46*
CCCOc1ccc(CSc2nc3ccccc3[nH]2)cc1,-45,38*,-43,86*,-7,-29,108*,-1,-194,-34
COc1ccc(C(=O)CSc2nnc(Cn3cnc4ccccc43)o2)cc1,32,60*,16,95*,18,2,111*,-1,5,41*
O=C(Nc1cccc(N=Cc2cc(Cl)cc(Br)c2O)c1)c1ccco1,15,7,3,1,-4,-23,.,.,.,.
COCC1CN(CCc2ccc(F)cc2)S(=O)(=O)c2c(OCCN3C(=O)[C@@H]4[C@H](C3=O)[C@@H]3C=C[C@H]4C3)cccc2O1 (stereo partly drawn),.,11,.,-2,6,.,.,.,.,.
CCCCCCCCN1C(=O)[C@@H](CC(=O)N2CCOCC2)C[C@@]2(C(=O)OC)C1=C[C@H](C(C)C)O[C@@H]2C1CC1,.,-5,.,.,10,.,.,.,.,.
COc1ccc(C(=O)OC(C)CN2CCOCC2)cc1OC (stereo not drawn),-9,17,-51,.,10,4,3,0,.,.
CCc1nc2sc(C(C)=O)c(N)c2c2c1CCCC2,9,-12,15,4,21,16,.,.,.,.
O=C(CCC(=O)c1cccs1)OCC(=O)c1ccc(F)cc1,11,-9,5,-3,-3,-11,.,.,.,.
C=CCCC1CN(Cc2ccc(OC)cc2)S(=O)(=O)c2c(Oc3ccc(C)cc3)cccc2O1 (stereo not drawn),.,0,.,1,-6,.,.,.,.,.
Cc1cnc(C=NNC(N)=S)c2cccc(N)c12,1,-7,-5,-6,-3,-4,.,.,.,.
COc1cc2c3c(c1)C(C)CC(C)(C)N3C(=O)C2=O (stereo not drawn),22,15,0,22*,13,24,23*,1,.,.
C=CCN1C=C(C(=O)OCC)C(=O)CC1,.,-2,.,-8,-15,.,.,.,.,.
Cc1cc(C(=O)NC2CCCc3c2cnn3-c2ccc(C)c(C)c2)n(C)n1 (stereo not drawn),51,66*,42,99*,-9,8,105*,0,2,69*
SMILES,NR5A2 inv ag,NR2F2 inh,NCOA3 inh,GalR3 antagonist,SRC2 inh,NCOA1 inh,GalR3 antag conf,CNG parental,Gal4-VP16 ctr,COUP-TFII conf
COC(=O)[C@]12C[C@H](CC(=O)N3CCCC3)C(=O)N(CCC3=CCCCC3)C1=C[C@H](C1CCCC1)O[C@@H]2C,.,3,.,.,26,.,.,.,.,.
COc1ccccc1C(=O)NCCNc1nc2cc(C)cc(C)c2cc1C#N,-4,5,-1,-6,-5,-7,.,.,.,.
Cc1cccc(-n2ncc3c2CCCC3NC(=O)C2(C(N)=O)CC2)c1C (stereo not drawn),51,66*,30,114*,28,28,106*,-1,4,52*
COc1ccc(CC(=O)Nc2ccncc2Cl)cc1,44,51*,21,63*,24,-3,49*,0,-4,32
O=C(c1cccc(S(=O)(=O)N2CCN(c3ccc(F)cc3)CC2)c1)N1CCCC(C(F)(F)F)C1 (stereo not drawn),36,63*,20,99*,27,20,95*,-1,-4,45*
COc1ccc(NC(=O)COc2ccc(N(C)S(=O)(=O)c3ccc(Cl)cc3)cc2)cc1OC,41,59*,29,91*,14,11,85*,0,2,58*
O=C(Cc1ccc(Cl)cc1Cl)Nc1ccncc1Cl,60,40*,21,45*,21,27,67*,1,5,42*
O=C(NC1CCCc2c1cnn2-c1ccccc1F)c1ccncc1 (stereo not drawn),38,63*,14,32*,1,24,75*,0,14*,49*
O=C(NC(=S)Nc1cccnc1)c1cccc(Cl)c1,-35,-2,-10,-4,-9,-30,.,.,.,.
Cc1sc2ncnc(NCCc3ccc(S(N)(=O)=O)cc3)c2c1C,49,66*,28,59*,28,-13,109*,0,10,61*

# Compound activity: PubChem, The Scripps Research Institute Molecular Screening Center
